According to PubChem BioAssay (EPA / NIEHS):
The source made the active and inactive calls. Rule for the calls: active = hit-call score of the fitted dose curve at least 0.9, where 1 is the maximum; inactive = score below 0.9.

Legend:
[1] = biological target: Paired box protein Pax-6 (Homo sapiens) (UniProt P26367); test: ATG_Pax6_CIS: Attagene CIS-FACTORIAL HepG2 Assay for human Paired Box 6 (PAX6) (AID 2282956); conditions: HepG2 CIS-FACTORIAL PAX6 reporter transcription, RNA readout; actives raise or lower the signal
Sequence of Paired box protein Pax-6 (Homo sapiens) (P26367 whole entry, looked up): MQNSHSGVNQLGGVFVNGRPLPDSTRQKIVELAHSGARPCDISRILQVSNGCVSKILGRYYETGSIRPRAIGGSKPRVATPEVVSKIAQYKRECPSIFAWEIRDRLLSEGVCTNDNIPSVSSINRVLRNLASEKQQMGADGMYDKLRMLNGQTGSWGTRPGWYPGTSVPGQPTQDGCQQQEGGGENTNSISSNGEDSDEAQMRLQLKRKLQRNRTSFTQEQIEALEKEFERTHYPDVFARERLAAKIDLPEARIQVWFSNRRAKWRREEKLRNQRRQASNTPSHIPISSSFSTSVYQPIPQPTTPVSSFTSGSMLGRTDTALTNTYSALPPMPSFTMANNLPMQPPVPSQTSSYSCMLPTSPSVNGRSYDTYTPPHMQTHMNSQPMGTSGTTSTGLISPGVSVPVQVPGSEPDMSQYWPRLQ
Outline: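 After twenty-four hours of chemical exposure, transfected HepG2 cells are harvested for RNA. Cis-promoter reporter transcripts are amplified, fluorescently labelled and sized by capillary electrophoresis, with gain and loss of signal scored against DMSO.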

[2] = ATG_PXRE_CIS: Attagene CIS-FACTORIAL HepG2 Assay for human Pregnane X Receptor Element (PXRE) (AID 2282957); conditions: HepG2 Attagene CIS-FACTORIAL PXRE reporter, mRNA; actives raise or lower the signal
Outline: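 HepG2 cells transiently transfected with cis-regulated multiple reporter transcription units; endogenous factor activity measured as reporter mRNA 24 h after dosing. RT-PCR, fluorescent primer extension, HpaI digestion, capillary electrophoresis; bidirectional fit versus DMSO baseline.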

[3] = ATG_Sox_CIS: Attagene CIS-FACTORIAL HepG2 Assay for human SRY-box transcription factor (SOX) (AID 2282960); conditions: HepG2 Attagene cis-factorial SOX reporter, mRNA; actives raise or lower the signal
Outline: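 After 24 h of chemical treatment, transfected HepG2 reporter cells are lysed for total RNA. Transcript levels come from RT-PCR with labelled primer extension and capillary electrophoresis, analysed bidirectionally versus DMSO.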

[4] = biological target: Transcription factor Sp1 (Homo sapiens) (UniProt P08047); test: ATG_Sp1_CIS: Attagene CIS-FACTORIAL HepG2 Assay for human Specificity Protein 1 (Sp1) (AID 2282961); conditions: HepG2 Sp1 cis-reporter transcription, actives raise or lower the signal
Sequence of Transcription factor Sp1 (Homo sapiens) (P08047 whole entry, looked up): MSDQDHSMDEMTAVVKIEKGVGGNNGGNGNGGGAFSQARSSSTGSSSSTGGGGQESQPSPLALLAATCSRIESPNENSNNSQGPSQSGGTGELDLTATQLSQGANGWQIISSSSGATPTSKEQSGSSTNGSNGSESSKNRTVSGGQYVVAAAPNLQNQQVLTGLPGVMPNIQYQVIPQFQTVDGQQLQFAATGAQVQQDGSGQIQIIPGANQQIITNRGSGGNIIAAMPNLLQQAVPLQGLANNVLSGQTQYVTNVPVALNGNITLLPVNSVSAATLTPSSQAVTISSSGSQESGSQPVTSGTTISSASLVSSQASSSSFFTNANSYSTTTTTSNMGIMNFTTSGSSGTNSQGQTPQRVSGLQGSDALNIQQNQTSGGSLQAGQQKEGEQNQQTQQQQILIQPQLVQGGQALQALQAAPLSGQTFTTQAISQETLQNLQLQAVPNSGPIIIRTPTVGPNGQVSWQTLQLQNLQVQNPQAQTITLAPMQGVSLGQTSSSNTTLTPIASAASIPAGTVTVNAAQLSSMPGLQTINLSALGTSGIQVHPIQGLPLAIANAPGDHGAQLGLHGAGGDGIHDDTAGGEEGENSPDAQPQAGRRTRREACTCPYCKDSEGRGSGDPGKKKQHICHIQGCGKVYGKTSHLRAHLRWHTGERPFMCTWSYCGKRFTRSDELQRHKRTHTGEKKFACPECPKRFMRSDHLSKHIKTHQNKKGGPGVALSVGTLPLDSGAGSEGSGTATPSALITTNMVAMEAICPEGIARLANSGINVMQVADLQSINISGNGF
Outline: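 Sp1-driven reporter mRNA, read as capillary electrophoresis fluorescence after RT-PCR, in transiently transfected HepG2 cells dosed for 24 h; signal change in either direction relative to DMSO.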

[5] = ATG_SREBP_CIS: Attagene CIS-FACTORIAL HepG2 Assay for human Sterol Regulatory Element Binding (SREBP) (AID 2282962); conditions: HepG2 Attagene cis-factorial SREBP reporter, mRNA; actives raise or lower the signal
Outline: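 Twenty-four hours after chemical dosing of transfected HepG2 cultures, reporter RNA was converted to cDNA, amplified, end-labelled with 6-FAM and resolved by capillary electrophoresis. Responses were fitted relative to DMSO.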

[6] = biological target: Signal transducer and activator of transcription 3 (Homo sapiens) (UniProt P40763); test: ATG_STAT3_CIS: Attagene CIS-FACTORIAL HepG2 Assay for human Signal Transducer and Activator of Transcription 3 (STAT3) (AID 2282963); conditions: HepG2, Attagene cis-factorial STAT3 reporter transcription; actives raise or lower the signal
Sequence of Signal transducer and activator of transcription 3 (Homo sapiens) (P40763 whole entry, looked up): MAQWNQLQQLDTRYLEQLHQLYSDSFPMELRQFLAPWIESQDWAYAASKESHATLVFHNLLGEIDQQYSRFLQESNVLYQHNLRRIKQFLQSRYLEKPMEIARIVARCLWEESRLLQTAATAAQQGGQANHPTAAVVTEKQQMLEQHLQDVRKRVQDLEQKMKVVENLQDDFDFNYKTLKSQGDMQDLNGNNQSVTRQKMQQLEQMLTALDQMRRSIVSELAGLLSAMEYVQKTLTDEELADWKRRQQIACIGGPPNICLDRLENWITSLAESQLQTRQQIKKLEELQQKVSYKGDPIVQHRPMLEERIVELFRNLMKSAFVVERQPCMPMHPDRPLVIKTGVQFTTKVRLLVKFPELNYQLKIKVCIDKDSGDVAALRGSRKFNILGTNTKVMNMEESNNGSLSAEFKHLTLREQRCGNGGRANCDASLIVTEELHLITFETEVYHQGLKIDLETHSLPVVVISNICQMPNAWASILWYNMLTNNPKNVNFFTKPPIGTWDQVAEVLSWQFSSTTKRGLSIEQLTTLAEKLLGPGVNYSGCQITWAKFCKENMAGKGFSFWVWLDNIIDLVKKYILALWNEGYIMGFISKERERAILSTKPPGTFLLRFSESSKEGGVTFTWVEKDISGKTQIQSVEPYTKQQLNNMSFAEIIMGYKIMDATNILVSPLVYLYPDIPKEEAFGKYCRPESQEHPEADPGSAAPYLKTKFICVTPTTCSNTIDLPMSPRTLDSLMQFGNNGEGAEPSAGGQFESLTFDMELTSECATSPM
Outline: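 HepG2 cells transiently transfected with cis-element-driven multiple reporter transcription units; after 24 h chemical exposure, reporter mRNA measured by RT-PCR, 6-FAM primer-extension labelling, HpaI digestion and capillary electrophoresis. Bidirectional fitting versus DMSO baseline.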

[7] = ATG_TA_CIS: Attagene CIS-FACTORIAL HepG2 Assay for human TA Basal Promoter (AID 2282964); conditions: HepG2 Attagene CIS-factorial TA basal promoter reporter; actives raise or lower the signal
Outline: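 Read-out: fluorescent reporter-transcript fragments resolved by capillary electrophoresis after RT-PCR and HpaI digestion. Source: HepG2 cells carrying transiently transfected multi-reporter cis constructs, treated 24 h. Endpoint fitted bidirectionally relative to DMSO.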

[8] = ATG_RORE_CIS: Attagene CIS-FACTORIAL HepG2 Assay for human RAR-related Orphan Receptor Element (RORE) (AID 2282959); conditions: HepG2 Attagene cis-factorial RORE reporter, mRNA; actives raise or lower the signal
Outline: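 Fluorescence intensity of reporter-specific cDNA fragments, separated by capillary electrophoresis, gives the signal. Source: HepG2 liver cells transiently transfected with cis-element reporters and exposed 24 h; DMSO-normalized bidirectional fit.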

[9] = ATG_PBREM_CIS: Attagene CIS-FACTORIAL HepG2 Assay for human Phenobarbital-responsive Enhancer Module (PBREM) (AID 2282955); conditions: HepG2 PBREM cis-reporter, Attagene multiplexed transcription; actives raise or lower the signal
Outline: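 After a 24 h incubation with test chemical, transfected HepG2 cells yield total RNA; reporter-specific RT-PCR products are fluorescently labelled, HpaI-digested and resolved by capillary electrophoresis against ROX size standards.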

[10] = ATG_PPRE_CIS: Attagene CIS-FACTORIAL HepG2 Assay for human Peroxisome Proliferator-activated Response Element (PPRE) (AID 2282958); conditions: HepG2 PPRE cis-element reporter, Attagene transcription factor profiling; actives raise or lower the signal
Outline: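 Multiplexed reporter transcription units under cis-regulatory promoters were transfected into HepG2 cells to capture endogenous factor activity. A 24 h incubation preceded RNA isolation and fluorescent RT-PCR fragment analysis.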

Measured: AC50

CCCC(CCC)C(=O)O
not listed: [8] | [9] | [10]
inactive: all other assays above

OC(Cn1cncn1)(Cn1cncn1)c1ccc(F)cc1F
inactive: [1] | [2] | [4] | [5] | [6] | [7]

C[C@]12C=CC(=O)C=C1CC[C@H]1[C@@H]3C[C@@H](O)[C@](O)(C(=O)CO)[C@@]3(C)C[C@H](O)[C@@]12F
inactive: [1] | [8] | [3] | [4] | [5] | [6]

OC(CCl)CCl
inactive: [9] | [1] | [4] | [5] | [6] | [7]

CC[C@H](C)C(=O)O[C@H]1C[C@H](O)C=C2C=C[C@H](C)[C@H](CC[C@@H](O)C[C@@H](O)CC(=O)O)[C@H]21
inactive: [1] | [8] | [3] | [4] | [5] | [6]

O=C(N[C@H](CO)[C@H](O)c1ccc([N+](=O)[O-])cc1)C(Cl)Cl
inactive: [9] | [1] | [4] | [5] | [6] | [7]

Cn1c(=O)c2[nH]cnc2n(C)c1=O
not listed: [7] | [9] | [10]
inactive: all other assays above

CCCCCCCC/C=C\CCCCCCCC(=O)OC[C@@H](O)[C@H]1OC[C@H](O)[C@H]1O
active: [2] 71.7 µM
not listed: [3] | [7] | [9]
inactive: all other assays above

CCCCCCCCCCCCCCO
inactive: [1] | [3] | [4] | [7]
active: [5] 171 µM | [6] 158 µM

O=C(O)c1cccc(C(=O)O)c1
inactive: [1] | [2] | [8] | [4] | [5] | [6]

NC(=O)NN=Cc1ccc([N+](=O)[O-])o1
inactive: [9] | [1] | [4] | [5] | [6] | [7]

CC(C)CCCCCCOC(=O)C1CCCCC1C(=O)OCCCCCCC(C)C (stereo unspecified)
active: [2] 1.17 µM
not listed: [8] | [9] | [10]
inactive: all other assays above

COc1cc2c(c(OC)c1OC)-c1ccc(OC)c(=O)cc1[C@@H](NC(C)=O)CC2
inactive: [1] | [3] | [4] | [5] | [6]

OC[C@H]1O[C@@H]2O[C@H]3[C@H](O)[C@@H](O)[C@@H](O[C@H]4[C@H](O)[C@@H](O)[C@@H](O[C@H]5[C@H](O)[C@@H](O)[C@@H](O[C@H]6[C@H](O)[C@@H](O)[C@@H](O[C@H]7[C@H](O)[C@@H](O)[C@@H](O[C@H]1[C@H](O)[C@H]2O)O[C@@H]7CO)O[C@@H]6CO)O[C@@H]5CO)O[C@@H]4CO)O[C@@H]3CO
not listed: [2] | [8] | [10]
inactive: all other assays above

CCCCCCCCN(C)C
inactive: [1] | [2] | [8] | [4] | [5] | [6]

CCCc1ccccc1
not listed: [2] | [8] | [10]
inactive: all other assays above

CCc1ccc(O)c(C(C)(C)C)c1
inactive: [1] | [4] | [5] | [6] | [7]

CCCCCCCCCC
inactive: [1] | [8] | [3] | [4] | [5] | [6]

OCCNCCO
inactive: [1] | [2] | [4] | [5] | [6] | [7]

O=C(NO)C1(NS(=O)(=O)c2ccc(Oc3ccc(F)cc3)cc2)CCOCC1
active: [5] 31.2 µM
not listed: [7] | [8] | [9]
inactive: all other assays above

CCCCOC(=O)c1ccccc1
not listed: [9] | [10]
inactive: all other assays above

CCCCCCCCCCCCCCCCOS(=O)(=O)O
inactive: [9] | [1] | [4] | [5] | [6]

COCc1nnc(-c2ccc[n+]([O-])c2)n1-c1c(Cl)c(Cl)cc2[nH]c(=O)c(=O)[nH]c12
inactive: [1] | [8] | [3] | [4] | [5] | [6]

CC1(C)C(=O)N(Cl)C(=O)N1Cl
not listed: [2] | [9] | [10]
inactive: all other assays above
